Compounds without any hit were thinned out: in the full panel of roughly 83,000, 20% have a hit.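 The endpoint reported here, percent growth, reads 100 for growth as untreated, 0 for no net growth and -100 for all cells dead.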 Values without a mark were called inactive. The source made the active and inactive calls. The calls were made as follows: active = growth percent below 10; inactive = the rest.
Legend:
Test in all cases: NCI-60 one-dose screen, 48 h (100 = growth as untreated, 0 = no growth, -100 = all killed)
Details in all cases: 10 µM unless noted
HCT-15 colon = test system: HCT-15 colon
HT29 colon = test system: HT29 colon
SNB-75 CNS = test system: SNB-75 CNS
SNB-19 CNS = test system: SNB-19 CNS
U251 CNS = test system: U251 CNS
PC-3 prostate = test system: PC-3 prostate
SK-MEL-5 melanoma = test system: SK-MEL-5 melanoma
UACC-62 melanoma = test system: UACC-62 melanoma
LOX IMVI melanoma = test system: LOX IMVI melanoma
SK-MEL-28 melanoma = test system: SK-MEL-28 melanoma

Structure (SMILES)	growth (HCT-15 colon)	growth (HT29 colon)	growth (SNB-75 CNS)	growth (SNB-19 CNS)	growth (U251 CNS)	growth (PC-3 prostate)	growth (SK-MEL-5 melanoma)	growth (UACC-62 melanoma)	growth (LOX IMVI melanoma)	growth (SK-MEL-28 melanoma)
c1ccc(Nc2nc3c(s2)CCc2c[nH]cc2-3)nc1	102%	100%	88.7%	100%	89.6%	70.4%	83.5%	92.1%	82.7%	110%
CC1(C)CC(=O)C2=C(C1)C(c1ccc(Cl)cc1)n1ncc(C#N)c1N2 (stereo not given)	105%	106%	75.6%	96.5%	97.8%	90.4%	95.4%	89.8%	107%	112%
COc1cc(/C=C/c2cc(/C=C/c3ccc(O)c(OC)c3)n(C(=O)Nc3ccc(Cl)cc3)n2)ccc1O	7.86% (active)	-11.1% (active)	18.7%	9.25% (active)	4.31% (active)	4.24% (active)	-29.7% (active)	4.06% (active)	3.04% (active)	12.7%
O=Nc1ccc(NC(=O)Nc2ccc([N+](=O)[O-])cc2)cc1	83.2%	100%	96.4%	107%	92.5%	72.2%	86.7%	76.9%	88.8%	108%
CC1(C)N=C(N)N=C(N)N1c1cc(Cl)ccc1Cl	13%	24.8%	118%	92.6%	80%	101%	98.1%	88.7%	70.2%	106%
O=C1c2cccnc2C(=O)c2c1c(C(=O)OCCc1ccccn1)c1ccccn21	-75.9% (active)	-75% (active)	-85.3% (active)	-38.7% (active)	-82.5% (active)	-3.59% (active)	-94.2% (active)	-55.6% (active)	-50% (active)	-33.3% (active)
CCN(CC)C(=O)C1=C(C)NC(=O)NC1c1ccc2c(c1)OCO2 (stereo not given)	105%	107%	93.3%	96.2%	102%	98.5%	101%	102%	95.6%	115%
COC(=O)c1c2c(c[n+]([O-])c1C)C(=O)C=C(NCc1ccccc1)C2=O	-58.8% (active)	0.45% (active)	-97.3% (active)	-99.4% (active)	-93.1% (active)	-10.8% (active)	-100% (active)	-81.3% (active)	-74.6% (active)	-71.4% (active)
O=CN1N=C(c2cccc(Nc3ccnc4cc(Cl)ccc34)c2)CC1c1ccc(Cl)cc1 (stereo not given)	29.5%	-24.8% (active)	-17.4% (active)	49%	18.9%	23.1%	12.7%	32.4%	24.2%	52.7%
CC1(C)CC[C@]2(CO)CC[C@]3(C)[C@](O)([C@H](O)C[C@@H]4[C@@]5(C)CCCNC(C)(C)[C@@H]5CC[C@]43C)[C@@H]2C1	88.5%	20.6%	88.7%	103%	79.6%	75.9%	96.8%	103%	87.8%	100%
CCN(CC)CCOc1ccc2ccc(=O)oc2c1	104%	102%	107%	98.5%	101%	21.3%	102%	94.8%	101%	99.6%
c1ccc(-c2ccc3c(c2)C2(CCNCC2)CN3)cc1	99.6%	96.5%	73.8%	101%	102%	86.9%	99.1%	84.6%	89.9%	110%
CC1(C)N=C(N)N=C(N)N1c1ccc(S(=O)(=O)Nc2nccs2)cc1	103%	102%	64.9%	98.2%	103%	93.7%	106%	93.6%	100%	106%
Cc1c(O)cc(-c2cnc(N/N=C/c3ccccc3)s2)c(O)c1C	79.1%	104%	98%	105%	97.9%	69.7%	85.8%	81.9%	79.9%	92.2%
COc1cc2ncnc(Nc3ccc(F)c(Cl)c3)c2cc1OCC(=O)N1CCOCC1	96.6%	91.8%	102%	86%	102%	94.3%	98.4%	86.6%	97.8%	106%
C=C1CC[C@@H]2C(C)(C)[C@H](O)CC[C@@]2(C)[C@@H]1COc1ccc2ccc(=O)oc2c1	56.2%	84.1%	98.5%	86.2%	83.1%	25.2%	19.1%	24.5%	36.5%	73.6%
NS(=O)(=O)c1ccc(C(=O)N=Nc2c(O)[nH]c3ccc(Cl)cc23)cc1	99.4%	99.7%	89%	91.3%	99.7%	97.4%	103%	105%	102%	114%
CN1C(=O)N2CN3CCCN(C3)CN3C(=S)NC1C23 (stereo not given)	103%	95.2%	93.4%	99.3%	101%	98.4%	100%	101%	98.7%	119%
Nc1ncnc2c1N=C(c1ccc(F)cc1)CC(c1cccc(Nc3ccnc4cc(Cl)ccc34)c1)N2 (stereo not given)	48.4%	62.8%	72.7%	82%	66.2%	66.3%	72%	89.5%	68.2%	95.3%
CC(O)Cc1c[nH]c(=O)[nH]c1=O (stereo not given)	97.8%	114%	120%	108%	95.9%	126%	109%	106%	96.5%	122%
O=[N+]([O-])c1ccccc1Sc1ccccc1[N+](=O)[O-]	99.1%	92%	80.8%	106%	90.6%	87.5%	97.3%	100%	91.8%	109%
O=c1c2ccccc2n(C[C@H]2CO2)c2ccccc12	-16.8% (active)	2.83% (active)	-29.4% (active)	22.3%	-6.13% (active)	19.2%	-80.8% (active)	-83.4% (active)	-54.3% (active)	2.83% (active)
O=C(NCCCCO)c1cncnc1Nc1ccc2c(ccn2Cc2cccc(F)c2)c1	85.1%	99.9%	85%	85.1%	94.7%	86%	95.2%	80.4%	93.7%	100%
COc1ccc(/C=C2\c3cc(OC)c(OC)c(OC)c3CC[C@@H]2O)cc1F	20.7%	11.9%	14.5%	42.4%	20.1%	23.1%	23.8%	34.2%	37.3%	70.1%
NS(=O)(=O)c1ccc(C(=O)NN2C(=O)c3ccccc3C2=O)cc1	107%	111%	74.8%	102%	106%	105%	103%	102%	103%	113%
C#CCOc1cccc(Nc2ncnc3c2ncn3C2CCN(C(=O)CCl)C2)c1 (stereo not given)	1.63% (active)	-68.4% (active)	-3.65% (active)	13.7%	-92% (active)	-14.2% (active)	-85.7% (active)	-66% (active)	-86.5% (active)	-43.9% (active)
CC(C)=CC(=O)N[C@H]1CC[C@]2(C)C3CC[C@]4(C)C(C(C)N(C)C)=CCC4C3CCC2[C@H]1O (stereo not given in full)	-36.5% (active)	2.01% (active)	65%	100%	51.5%	37.7%	-76.1% (active)	-25.1% (active)	-59.1% (active)	-72.5% (active)

Source: PubChem BioAssay (NCI)
